Experimental data: PubChem BioAssay (NCI)
Compounds without any hit were thinned out: in the full panel of roughly 83,000, 20% have a hit.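 Growth was measured after 48 h exposure to one concentration of compound in 96-well plates. Values under 10 count as active.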 The source made the active and inactive calls.

Legend:
Experiment in all cases: NCI-60 one-dose screen, 48 h (100 = growth as untreated, 0 = no growth, -100 = all killed)
Conditions in all cases: 10 µM unless noted
DU-145 prostate = test system: DU-145 prostate
K-562 leukemia = test system: K-562 leukemia
MALME-3M melanoma = test system: MALME-3M melanoma
MDA-MB-231 breast = test system: MDA-MB-231 breast
RXF 393 renal = test system: RXF 393 renal
SF-268 CNS = test system: SF-268 CNS
SF-295 CNS = test system: SF-295 CNS
SF-539 CNS = test system: SF-539 CNS
UACC-257 melanoma = test system: UACC-257 melanoma
M14 melanoma = test system: M14 melanoma

Measured: growth

COc1ccc(C(=O)c2cc(OC)c3c(c2)OCO3)cc1O
inactive: K-562 leukemia 14.8% | MALME-3M melanoma 50.7% | MDA-MB-231 breast 16.4% | SF-268 CNS 27.6% | SF-295 CNS 15.5% | UACC-257 melanoma 65.6% | M14 melanoma 14.2%
active: DU-145 prostate -2.4% | RXF 393 renal -4.75% | SF-539 CNS 6.91%

CC(C)c1ccc2occ(C=C3C(=O)NC(=O)NC3=O)c(=O)c2c1
inactive: DU-145 prostate 109% | K-562 leukemia 72.7% | MALME-3M melanoma 93.7% | MDA-MB-231 breast 98.9% | RXF 393 renal 87.4% | SF-268 CNS 89.3% | SF-295 CNS 119% | SF-539 CNS 121% | UACC-257 melanoma 96.1% | M14 melanoma 91.3%

C=C(C)[C@@H]1C[C@H](O)Cc2cc(F)ccc2N1
inactive: DU-145 prostate 107% | K-562 leukemia 42.2% | MALME-3M melanoma 109% | MDA-MB-231 breast 108% | RXF 393 renal 100% | SF-268 CNS 113% | SF-295 CNS 116% | SF-539 CNS 86.3% | UACC-257 melanoma 93.3% | M14 melanoma 88.6%

O=C(O)c1nc(-c2ccccc2)oc1N1CCOCC1
inactive: DU-145 prostate 109% | K-562 leukemia 94% | MALME-3M melanoma 120% | MDA-MB-231 breast 94.3% | RXF 393 renal 104% | SF-268 CNS 98.3% | SF-295 CNS 107% | SF-539 CNS 115% | UACC-257 melanoma 104% | M14 melanoma 106%

COc1ccc(CCNC2=CC(=O)CCC2)cc1OC
inactive: DU-145 prostate 124% | K-562 leukemia 95.3% | MALME-3M melanoma 92.2% | MDA-MB-231 breast 104% | RXF 393 renal 119% | SF-268 CNS 104% | SF-295 CNS 104% | SF-539 CNS 106% | UACC-257 melanoma 117% | M14 melanoma 104%

COc1ccc(-c2c(N)n[nH]c2-c2cc(OC)c(OC)c(OC)c2)cc1
active: RXF 393 renal -1.72% | SF-539 CNS 1.66% | M14 melanoma 5.82%
inactive: DU-145 prostate 11% | K-562 leukemia 19.3% | MALME-3M melanoma 39.3% | MDA-MB-231 breast 28% | SF-268 CNS 34.9% | SF-295 CNS 12.8% | UACC-257 melanoma 59.2%

NC(N)=N/N=C/c1ccc(-c2ccc(-c3cc(Cl)cc(Cl)c3)s2)cc1
inactive: MALME-3M melanoma 100% | RXF 393 renal 27.4% | SF-268 CNS 73.5% | SF-295 CNS 75.9% | UACC-257 melanoma 106% | M14 melanoma 93.9%
active: DU-145 prostate -45.9% | K-562 leukemia -25.2% | MDA-MB-231 breast -30.4% | SF-539 CNS -3.6%

C=C1CC2(OC1=O)C(=O)N(CCCN1C(=O)C3(CC(=C)C(=O)O3)c3ccccc31)c1ccccc12 (stereo not given)
active: K-562 leukemia 5.21% | MALME-3M melanoma -48.5% | MDA-MB-231 breast -29.2% | RXF 393 renal -61.1% | SF-539 CNS 9.24%
inactive: DU-145 prostate 37.4% | SF-268 CNS 70.6% | SF-295 CNS 82.1% | UACC-257 melanoma 30.4% | M14 melanoma 19.1%

CC(C)(C)n1cc(-c2ccnc(NCCCNS(=O)(=O)c3ccccc3)c2)c(-c2cccc(O)c2)n1
active: K-562 leukemia 4.86%
inactive: DU-145 prostate 55.1% | MALME-3M melanoma 44% | MDA-MB-231 breast 38.6% | RXF 393 renal 52.8% | SF-268 CNS 50.8% | SF-295 CNS 35.1% | SF-539 CNS 38.3% | UACC-257 melanoma 47.2% | M14 melanoma 34.1%

CC12CCC3C4(C)COC(c5ccco5)OC4CCC3(C)C1CC(C1=CCOC1=O)O2 (stereo not given)
inactive: DU-145 prostate 107% | K-562 leukemia 92.6% | MALME-3M melanoma 98.5% | MDA-MB-231 breast 90.2% | RXF 393 renal 99.3% | SF-268 CNS 98.5% | SF-295 CNS 97.9% | SF-539 CNS 107% | UACC-257 melanoma 110% | M14 melanoma 98.6%

C=C1C(=O)O[C@H]2[C@H]1CC/C(Cn1cc(CNC(=O)Cc3cn(C(=O)c4ccc(Cl)cc4)c4ccc(OC)cc34)nn1)=C\CC[C@@]1(C)O[C@@H]21
active: K-562 leukemia -22.6% | MALME-3M melanoma -76.1% | MDA-MB-231 breast -24.1% | RXF 393 renal -61.3% | SF-268 CNS 9.83% | SF-539 CNS -83.7% | M14 melanoma -32.4%
inactive: DU-145 prostate 31.9% | SF-295 CNS 83.5% | UACC-257 melanoma 10.4%

Cc1nc2ncccc2nc1Nc1ccc(S(=O)(=O)Nc2cncs2)cc1
inactive: DU-145 prostate 107% | K-562 leukemia 109% | MALME-3M melanoma 103% | MDA-MB-231 breast 84% | RXF 393 renal 112% | SF-268 CNS 98.2% | SF-295 CNS 107% | SF-539 CNS 106% | UACC-257 melanoma 101% | M14 melanoma 99.6%

CN(C)c1cccc2c(S(=O)(=O)/N=C(\N)Nc3nc4ccccc4s3)cccc12
inactive: DU-145 prostate 96% | K-562 leukemia 21.9% | MALME-3M melanoma 73.7% | MDA-MB-231 breast 68.3% | RXF 393 renal 54.6% | SF-268 CNS 69.7% | SF-295 CNS 33.6% | SF-539 CNS 52.4% | UACC-257 melanoma 78.3% | M14 melanoma 45.3%

COc1cc(/C=N\NC(=O)CN2CCN(c3cc4c(cc3F)c(=O)c(C(=O)N/N=C/c3cc(OC)c(OC)c(OC)c3)cn4C3CC3)CC2)cc(OC)c1OC
inactive: SF-295 CNS 17.4% | UACC-257 melanoma 22.2% | M14 melanoma 18.2%
active: DU-145 prostate 8.55% | K-562 leukemia 5.07% | MALME-3M melanoma -15.8% | MDA-MB-231 breast -16.1% | RXF 393 renal -3.67% | SF-268 CNS -6.34% | SF-539 CNS -68.2%

COc1ccc(-c2ccc(C)n2-c2ccc(-c3nc4ccccc4s3)cc2)cc1
inactive: DU-145 prostate 104% | K-562 leukemia 91.6% | MALME-3M melanoma 108% | MDA-MB-231 breast 68.4% | RXF 393 renal 94.7% | SF-268 CNS 96% | SF-295 CNS 86.5% | SF-539 CNS 99.3% | UACC-257 melanoma 109% | M14 melanoma 103%

CCN(CC)c1ccc2[nH]c3c(C(N)=O)cc(=O)c(=O)c=3oc2c1
active: DU-145 prostate -1.89% | K-562 leukemia 9.48% | MALME-3M melanoma -59.9% | RXF 393 renal -24.5% | SF-295 CNS -9.14% | SF-539 CNS -28.3% | UACC-257 melanoma -29.2% | M14 melanoma -7.36%
inactive: MDA-MB-231 breast 18% | SF-268 CNS 10.5%

CC(=O)Oc1csc(N(C(C)=O)c2cccc(C(F)(F)F)c2)n1
inactive: DU-145 prostate 99.2% | K-562 leukemia 105% | MALME-3M melanoma 88.8% | MDA-MB-231 breast 71.9% | RXF 393 renal 103% | SF-268 CNS 88.9% | SF-295 CNS 96.5% | SF-539 CNS 91% | UACC-257 melanoma 88.5% | M14 melanoma 77.7%

CCCC(=O)Oc1ccc(/C(=C(\C)c2ccccc2)c2ccc(OCCN(CC)CC)cc2)cc1
inactive: DU-145 prostate 102% | K-562 leukemia 16% | MALME-3M melanoma 70.3% | MDA-MB-231 breast 92.6% | RXF 393 renal 61.1% | SF-268 CNS 77.2% | SF-295 CNS 91.4% | SF-539 CNS 60.4% | UACC-257 melanoma 67.6% | M14 melanoma 40.7%

C=C(C)[C@@H]1C[C@@H]2Cc3ccc(Cl)c(C)c3N1O2
inactive: DU-145 prostate 97.3% | K-562 leukemia 91.3% | MALME-3M melanoma 120% | MDA-MB-231 breast 91.5% | RXF 393 renal 99.4% | SF-268 CNS 96.8% | SF-295 CNS 95.4% | SF-539 CNS 90.8% | UACC-257 melanoma 90% | M14 melanoma 105%

Cc1ccc(C(=O)NCCCNc2nccc(-n3ccc4cccnc43)n2)cc1
inactive: DU-145 prostate 96.5% | K-562 leukemia 92.1% | MALME-3M melanoma 111% | MDA-MB-231 breast 104% | RXF 393 renal 102% | SF-268 CNS 94.7% | SF-295 CNS 96% | SF-539 CNS 99.2% | UACC-257 melanoma 107% | M14 melanoma 102%

COc1ccc(-c2c(-c3cc(OC)c4c(c3)OCO4)noc2N)cc1
active: DU-145 prostate -7.24% | K-562 leukemia 8.5% | MDA-MB-231 breast -3.97% | RXF 393 renal 8.2% | SF-295 CNS 2.31% | SF-539 CNS 0.998%
inactive: MALME-3M melanoma 54.4% | SF-268 CNS 16.6% | UACC-257 melanoma 74.6% | M14 melanoma 12%

CC(=O)c1cc2c(N)c(C(=O)Nc3cccc4c3OCCO4)sc2nc1C
inactive: DU-145 prostate 104% | K-562 leukemia 74.7% | MALME-3M melanoma 101% | MDA-MB-231 breast 100% | RXF 393 renal 99.2% | SF-268 CNS 96.3% | SF-295 CNS 92.8% | SF-539 CNS 100% | UACC-257 melanoma 99.5% | M14 melanoma 94.4%

COc1ccc(-c2cc(-c3ccccc3)nc(SCCCC(=O)NO)n2)cc1OC
inactive: SF-539 CNS 14.8%
active: DU-145 prostate 1.4% | K-562 leukemia 3.02% | MALME-3M melanoma -3.72% | MDA-MB-231 breast 6.56% | RXF 393 renal -21.1% | SF-268 CNS -19.2% | SF-295 CNS -0.804% | UACC-257 melanoma -18.2% | M14 melanoma -4.14%

NC(=O)c1c(NC(=S)Nc2ccc(OC(F)(F)F)cc2)sc2c1CCC1(C2)OCCO1
inactive: DU-145 prostate 112% | K-562 leukemia 94.6% | MALME-3M melanoma 109% | MDA-MB-231 breast 98.9% | RXF 393 renal 116% | SF-268 CNS 103% | SF-295 CNS 93.4% | SF-539 CNS 99% | UACC-257 melanoma 97.1% | M14 melanoma 97.2%

O=C(C1=Cc2cc3ccccc3n2Cc2cnnn21)c1ccccc1
inactive: DU-145 prostate 85.6% | K-562 leukemia 21.4% | MALME-3M melanoma 76.9% | MDA-MB-231 breast 54.3% | RXF 393 renal 54.6% | SF-268 CNS 58.8% | SF-295 CNS 56.3% | SF-539 CNS 57.8% | UACC-257 melanoma 74.6% | M14 melanoma 22.2%

C=C1CCC2C(C)(CO)C(O)CCC2(C)C1C/C=C1/C(=O)OCC1Oc1ccccc1C (stereo not given)
inactive: DU-145 prostate 82.8% | K-562 leukemia 30.6% | MALME-3M melanoma 109% | MDA-MB-231 breast 109% | RXF 393 renal 109% | SF-268 CNS 102% | SF-295 CNS 97.6% | SF-539 CNS 81.1% | UACC-257 melanoma 83.5% | M14 melanoma 67.1%

CCN1CCN(c2nc(NNC(=O)c3ccccc3)nc(N3CCN(C(c4ccccc4)c4ccccc4)CC3)n2)CC1
inactive: DU-145 prostate 71.9% | MDA-MB-231 breast 71.7% | RXF 393 renal 59.7% | SF-268 CNS 76.9% | SF-295 CNS 79.3% | SF-539 CNS 73.1% | UACC-257 melanoma 13.9%
active: K-562 leukemia 9.4% | MALME-3M melanoma 4.38% | M14 melanoma 0.297%
